# Several values for one entry are separate records, joined by “and”; a condition that tells them apart may be missing. Equal values may be shown once. Inconclusive results are not listed. A call without a number means that no potency is given here. More than one record can exist for a structure, and the calls need not agree. Activity calls are given as the source filed them. Unless noted, the call rests on the fitted dose curve; in most records, active means well fitted curve in the direction sought with a large enough effect in the repeat runs; inconclusive means weak or mixed curves; inactive means no such curve, though single readings can be large; an effect the other way counts as inactive or inconclusive.
# How the values were obtained:
# [1] = target: Estrogen receptor (Homo sapiens) (UniProt P03372); experiment: qHTS assay to identify small molecule antagonists of the estrogen receptor alpha (ER-alpha) signaling pathway using the BG1 cell line in the presence of 0.1 nM 17-beta-estradiol (AID 1259244); further: nearly all actives have a fitted effect of over 50% in size
# How it was run: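 VM7Luc4E2 cells (endogenous full-length ER-alpha, stable 4xERE-luciferase) were grown 5 days in phenol red-free medium with charcoal-stripped FBS, then exposed 22 h at 37C to compounds plus 0.1 nM (final) 17beta-estradiol; ONE-Glo luminescence read-out.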
# [2] = qHTS assay to identify small molecule HDAC inhibitors (AID 1259364); further: nearly all actives have a fitted effect of over 45% in size; further: potency means the concentration at half of the fitted maximal effect
# How it was run: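 Wild-type HCT-116 cells were plated overnight, exposed to compounds for 2 h at 37 °C, then given HDAC-Glo class I/II luminogenic reagent for 30 min at room temperature before luminescence was read.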
# [3] = qHTS assay to identify small molecule HDAC inhibitors - cell viability counter screen (AID 1259365); further: series mostly up to about 92 µM; nearly all actives have a fitted effect of over 50% in size
# How it was run: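 Following a 2hr exposure of overnight-plated wild-type HCT-116 cells to DMSO-delivered compounds, CellTiter-Glo was added and luminescence recorded after 30min at room temperature.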
# [4] = qHTS assay to identify small molecule agonists of the sonic hedgehog signaling (Shh) pathway - cell viability counter screen (AID 1259366); further: nearly all actives have a fitted effect of over 50% in size
# How it was run: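 After a 4hr attachment at 37C, NIH/3T3 cells bearing an integrated Gli1-driven luciferase reporter were dosed with compounds. Treatment lasted 24hr, with the final hour including CellTiter-Fluor for a fluorescence viability measurement.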
# [5] = qHTS assay to identify small molecule antagonists of the sonic hedgehog signaling (Shh) pathway - cell viability counter screen (AID 1259367); further: nearly all actives have a fitted effect of over 55% in size
# How it was run: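 Cells: 3T3 Gli1-Luc, 2,000/well, 4 hr pre-incubation. Compounds in DMSO, then conditioned medium. Incubation 24 hr, 37C, 5% CO2. CellTiter-Fluor at 23 hr, 1 hr, fluorescence.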
# [6] = qHTS assay to identify small molecule agonists of the sonic hedgehog signaling (Shh) pathway (AID 1259368; calls by dose curve; further: series mostly up to about 92 µM; nearly all actives have a fitted effect of over 15% in size)
# How it was run: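 NIH/3T3-derived 3T3Gli1-Luc cells carrying a stably integrated Gli1 response element–firefly luciferase reporter were plated, left 4 hr at 37 C, then given compounds in DMSO for 24 hr. Luminescence was read 30 min after adding luciferase reagent.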
# [7] = qHTS assay to identify small molecule antagonists of the sonic hedgehog signaling (Shh) pathway (AID 1259369; calls by dose curve; further: nearly all actives have a fitted effect of over 45% in size; further: potency means the concentration at half of the fitted maximal effect)
# How it was run: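 NIH/3T3-derived 3T3Gli1-Luc cells with stably integrated Gli1-Luc reporter were preincubated 4hr at 37 C, then given compounds in DMSO plus Shh conditioned medium and incubated 24hr. Firefly luciferase luminescence read after 30min reagent at room temperature.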
# [8] = qHTS assay to identify small molecule agonists of the androgen receptor (AR) signaling pathway in the presence of an antagonist - cell viability counter screen (AID 1259379);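 further: MDA-kb2 human breast cancer cells carrying an MMTV luciferase reporter; series mostly up to about 92 µM; nearly all actives have a fitted effect of over 25% in size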
# How it was run: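 MDA-kb2 human breast carcinoma cells (stable MMTV-luciferase, AR/GR responsive) were seeded 3,000 cells/well, pre-incubated 5 hr at 37C without CO2, then given 3.0uM nilutamide and compounds at 15 concentrations for 16 hr. Viability was read by CellTiter-Fluor fluorescence.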
# [9] = qHTS assay to identify small molecule agonists of the estrogen receptor beta (ER-beta) signaling pathway - cell viability counter screen (AID 1259380); further: nearly all actives have a fitted effect of over 30% in size
# How it was run: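 ER-beta-UAS-bla HEK293T cells in medium with 2% charcoal-stripped FBS were preincubated 6 hr at 37C, dosed with compound in DMSO for 16 hr, then after the bla read, CellTiter-Glo was added for 30 min at room temperature; luminescence recorded.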
# [10] = qHTS assay to identify small molecule antagonists of the estrogen receptor beta (ER-beta) signaling pathway - cell viability counter screen (AID 1259382);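 further: HEK293T cells carrying ER-beta-UAS-bla reporter stimulated with estradiol; series mostly up to about 92 µM; nearly all actives have a fitted effect of over 55% in size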
# How it was run: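 ER-beta-UAS-bla HEK293T cells (2,000/well, 2% charcoal-stripped FBS) were pre-incubated 6 hr at 37C, then given compound plus 1nM final 17-beta-estradiol for 16 hr. Viability was read in the same wells by CellTiter-Glo luminescence after 30 min at room temperature.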
# [11] = target: Estrogen receptor (Homo sapiens) (UniProt P03372); experiment: qHTS assay to identify small molecule agonists of the estrogen receptor alpha (ER-alpha) signaling pathway in the presence of an antagonist (AID 1259383; calls by dose curve; further: top concentration of the series differs between compounds; nearly all actives have a fitted effect of over 15% in size)
# How it was run: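 VM7Luc4E2 cells (endogenous full-length ER-alpha, 4×ERE-luciferase) were precultured 5 days in phenol red-free medium with 10% charcoal-stripped FBS, given 10.0nM ICI-182,780 (final), then treated with compounds at 15 concentrations for 22hr at 37C; luminescence read with ONE-Glo.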
# [12] = target: Thyrotropin receptor (Homo sapiens) (UniProt P16473); experiment: qHTS assay to identify small molecule antagonists of the thyroid stimulating hormone receptor (TSHR) signaling pathway (AID 1259385; calls by dose curve; further: nearly all actives have a fitted effect of over 20% in size)
# How it was run: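 Antagonist mode: compound-treated TSHR-expressing HEK293 cells were stimulated with 1.5 ng/mL TSH (final) in presence of Ro20-1724 for 30 min at RT. HTRF cAMP detection after 1 h; each compound tested at 15 concentrations, triplicate.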
# [13] = qHTS assay to identify small molecule agonists of the estrogen receptor alpha (ER-alpha) signaling pathway in the presence of an antagonist - cell viability counter screen (AID 1259386); further: series mostly up to about 92 µM; nearly all actives have a fitted effect of over 30% in size
# How it was run: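 VM7Luc4E2 cells (endogenous full-length ER-alpha, 4×ERE-luciferase) were held 5 days in phenol red-free medium with 10% charcoal-stripped FBS, plated, then given 10.0nM ICI-182,780 and compounds at 15 concentrations for 22hr at 37C; viability read by CellTiter-Fluor fluorescence.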
# [14] = target: Progesterone receptor (Homo sapiens) (UniProt P06401); experiment: qHTS assay to identify small molecule agonists of the progesterone receptor (PR) signaling pathway (AID 1346784; calls by dose curve; further: nearly all actives have a fitted effect of over 30% in size)
# How it was run: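 Using charcoal-stripped serum (2%) to limit endogenous steroids, PR-UAS-bla HEK 293T cells received compounds for 16 hr at 37C after 6 hr plating; beta-lactamase FRET fluorescence was recorded following 2 hr substrate loading at room temperature.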
# [15] = target: Progesterone receptor (Homo sapiens) (UniProt P06401); experiment: qHTS assay to identify small molecule antagonists of the progesterone receptor (PR) signaling pathway (AID 1346795; active means well fitted inhibition curve with a large enough effect in the signal ratio in the repeat runs, not every such curve was filed as active; the % refers to the signal ratio; further: potency means the concentration at half of the fitted maximal effect)
# How it was run: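 Inhibition of R5020-induced (1 nM final) beta-lactamase reporter signal in PR-UAS-bla HEK293T cells was scored by FRET fluorescence after overnight (16 hr) compound treatment.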
# [16] = target: Estrogen receptor beta (Homo sapiens) (UniProt Q92731); experiment: qHTS assay to identify small molecule agonists of the estrogen receptor beta (ER-beta) signaling pathway (AID 1259377; active means well fitted activation curve with a large enough effect in the signal ratio in the repeat runs, not every such curve was filed as active; the % refers to the signal ratio)
# How it was run: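 In HEK293T cells bearing a UAS-beta-lactamase reporter under ER-beta control, DMSO-delivered compounds were incubated for 16 hr at 37C. Activity was detected as fluorescence 2 hours after LiveBLAzer B/G FRET substrate addition.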
# [17] = target: Estrogen receptor beta (Homo sapiens) (UniProt Q92731); experiment: qHTS assay to identify small molecule antagonists of the estrogen receptor beta (ER-beta) signaling pathway (AID 1259378; active means well fitted inhibition curve with a large enough effect in the signal ratio in the repeat runs, not every such curve was filed as active; the % refers to the signal ratio)
# How it was run: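 Antagonist mode: compounds added to beta-lactamase reporter HEK293T ER-beta-UAS cells stimulated with E2 (1nM final), 16 hr at 37C. LiveBLAzer B/G FRET substrate, 2 hours room temperature, fluorescence read-out.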
# [18] = qHTS assay to identify small molecule agonists or antagonists of the thyroid stimulating hormone receptor (TSHR) signaling pathway - wild type cell line counter screen (AID 1259384; calls by dose curve)
# How it was run: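 Counter screen in untransfected Hek293: compounds (15-point titration, triplicate) plus phosphodiesterase inhibitor Ro20-1724 added after 18 h plating; 30 min RT. Intracellular cAMP via competitive d2/cryptate immunoassay, 1 h incubation.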
# Thyrotropin receptor (Homo sapiens), sequence (P16473 whole entry, looked up): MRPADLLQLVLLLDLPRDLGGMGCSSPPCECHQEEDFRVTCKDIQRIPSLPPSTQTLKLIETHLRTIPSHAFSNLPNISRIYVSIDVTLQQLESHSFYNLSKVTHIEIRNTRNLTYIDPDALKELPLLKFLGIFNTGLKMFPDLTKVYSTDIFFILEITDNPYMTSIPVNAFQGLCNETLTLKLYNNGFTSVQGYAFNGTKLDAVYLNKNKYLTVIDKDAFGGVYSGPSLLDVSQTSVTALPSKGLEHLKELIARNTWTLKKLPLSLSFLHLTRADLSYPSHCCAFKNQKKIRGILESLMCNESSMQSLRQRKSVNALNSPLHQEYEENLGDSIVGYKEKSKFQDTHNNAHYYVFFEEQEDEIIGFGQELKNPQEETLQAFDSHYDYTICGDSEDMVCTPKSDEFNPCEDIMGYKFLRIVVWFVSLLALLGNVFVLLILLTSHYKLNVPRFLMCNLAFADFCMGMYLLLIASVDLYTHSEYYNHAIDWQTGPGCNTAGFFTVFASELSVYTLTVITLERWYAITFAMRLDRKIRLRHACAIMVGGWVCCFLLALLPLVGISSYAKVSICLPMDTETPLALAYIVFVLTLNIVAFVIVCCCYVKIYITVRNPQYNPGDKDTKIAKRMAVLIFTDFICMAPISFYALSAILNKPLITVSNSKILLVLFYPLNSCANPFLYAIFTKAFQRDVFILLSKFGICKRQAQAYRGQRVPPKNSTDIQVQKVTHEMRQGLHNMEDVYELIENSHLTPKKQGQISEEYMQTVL
# Estrogen receptor (Homo sapiens), sequence (P03372 whole entry, looked up): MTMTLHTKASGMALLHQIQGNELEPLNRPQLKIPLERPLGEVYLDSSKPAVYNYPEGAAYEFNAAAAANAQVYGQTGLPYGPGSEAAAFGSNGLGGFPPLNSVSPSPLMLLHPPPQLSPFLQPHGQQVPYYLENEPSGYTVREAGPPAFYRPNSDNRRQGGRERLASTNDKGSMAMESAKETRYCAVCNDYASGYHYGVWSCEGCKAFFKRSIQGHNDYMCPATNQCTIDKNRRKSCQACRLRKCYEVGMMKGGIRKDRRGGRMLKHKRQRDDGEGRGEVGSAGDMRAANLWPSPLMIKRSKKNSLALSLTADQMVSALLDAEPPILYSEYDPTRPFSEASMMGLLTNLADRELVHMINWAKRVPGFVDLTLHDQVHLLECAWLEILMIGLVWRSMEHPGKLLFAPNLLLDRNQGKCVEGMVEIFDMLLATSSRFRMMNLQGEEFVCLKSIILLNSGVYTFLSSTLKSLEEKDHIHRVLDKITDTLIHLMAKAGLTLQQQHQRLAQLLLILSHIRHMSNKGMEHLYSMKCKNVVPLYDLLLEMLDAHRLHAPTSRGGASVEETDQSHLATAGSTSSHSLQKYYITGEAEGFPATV
# Progesterone receptor (Homo sapiens), sequence (P06401 whole entry, looked up): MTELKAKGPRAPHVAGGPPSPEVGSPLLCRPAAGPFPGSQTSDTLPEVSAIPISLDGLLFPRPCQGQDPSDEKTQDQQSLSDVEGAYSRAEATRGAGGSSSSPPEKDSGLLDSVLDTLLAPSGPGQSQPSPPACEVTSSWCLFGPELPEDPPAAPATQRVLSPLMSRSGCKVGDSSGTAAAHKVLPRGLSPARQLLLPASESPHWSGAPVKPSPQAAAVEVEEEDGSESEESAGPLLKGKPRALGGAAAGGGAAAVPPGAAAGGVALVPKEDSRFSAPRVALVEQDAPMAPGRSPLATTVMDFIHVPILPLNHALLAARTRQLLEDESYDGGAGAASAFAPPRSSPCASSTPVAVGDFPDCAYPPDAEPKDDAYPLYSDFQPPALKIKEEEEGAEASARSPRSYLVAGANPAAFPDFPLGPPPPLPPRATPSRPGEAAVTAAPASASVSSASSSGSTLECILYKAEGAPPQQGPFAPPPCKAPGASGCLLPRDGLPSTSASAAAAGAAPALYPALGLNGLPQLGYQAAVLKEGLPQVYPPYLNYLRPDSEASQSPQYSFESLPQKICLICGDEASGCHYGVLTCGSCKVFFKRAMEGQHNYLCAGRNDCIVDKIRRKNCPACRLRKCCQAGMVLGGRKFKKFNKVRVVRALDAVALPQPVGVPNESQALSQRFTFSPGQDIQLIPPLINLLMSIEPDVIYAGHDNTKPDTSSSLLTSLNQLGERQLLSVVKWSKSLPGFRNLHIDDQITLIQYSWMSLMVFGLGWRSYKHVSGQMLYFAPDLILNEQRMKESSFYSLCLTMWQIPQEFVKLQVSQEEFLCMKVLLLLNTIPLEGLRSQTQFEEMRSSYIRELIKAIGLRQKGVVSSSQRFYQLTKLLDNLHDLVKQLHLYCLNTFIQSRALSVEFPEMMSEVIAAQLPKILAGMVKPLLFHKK
# Estrogen receptor beta (Homo sapiens), sequence (Q92731 whole entry, looked up): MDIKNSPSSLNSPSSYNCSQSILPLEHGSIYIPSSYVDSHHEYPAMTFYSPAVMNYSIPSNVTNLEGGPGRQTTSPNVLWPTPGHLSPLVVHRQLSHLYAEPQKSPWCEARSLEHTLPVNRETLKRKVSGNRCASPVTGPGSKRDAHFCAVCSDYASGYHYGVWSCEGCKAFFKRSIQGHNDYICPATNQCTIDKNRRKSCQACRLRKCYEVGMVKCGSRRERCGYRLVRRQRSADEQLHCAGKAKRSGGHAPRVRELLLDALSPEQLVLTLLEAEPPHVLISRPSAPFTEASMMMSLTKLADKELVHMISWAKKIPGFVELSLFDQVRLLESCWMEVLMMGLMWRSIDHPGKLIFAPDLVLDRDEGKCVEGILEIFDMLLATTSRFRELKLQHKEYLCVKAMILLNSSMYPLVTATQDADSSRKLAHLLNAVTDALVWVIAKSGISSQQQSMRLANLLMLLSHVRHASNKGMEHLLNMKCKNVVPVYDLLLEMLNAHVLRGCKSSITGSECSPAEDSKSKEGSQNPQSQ
Compound,Potency [1],Potency [2],outcome [3],Potency [4],Potency [5],outcome [6],Potency [7],outcome [8],Potency [9],Potency [10],Potency [11],Potency [12],outcome [13],outcome [14],Potency [15],Potency [16],outcome [17],outcome [18]
Cc1cccc([N+](=O)[O-])c1,inactive,inactive,inactive,inactive,inactive,inactive,inactive,inactive,inactive,inactive,inactive,inactive,inactive,inactive,inactive,–,–,–
COC(=O)NC(=S)Nc1ccccc1NC(=S)NC(=O)OC,inactive,inactive,inactive,inactive,inactive,inactive,inactive,inactive,inactive,–,inactive,inactive,inactive,inactive,inactive,inactive,inactive,inactive
CC(C)OC(=O)Nc1cccc(Cl)c1,inactive,15.1 µM (active) and 13.7 µM (active),inactive,inactive,inactive,inactive,inactive,inactive,inactive,–,inactive,inactive,inactive,inactive,–,inactive,inactive,–
CON(C)C(=O)Nc1ccc(Cl)c(Cl)c1,inactive,27.4 µM (active) and 19.3 µM (active),inactive,inactive,inactive,inactive,inactive,inactive,inactive,–,inactive,inactive,inactive,–,–,–,–,inactive
CCCCN(CCCC)SN(C)C(=O)Oc1cccc2c1OC(C)(C)C2,inactive,inactive,inactive,inactive,inactive,inactive,31.1 µM (active) and inactive,inactive,inactive,inactive,inactive,–,inactive,–,inactive,–,–,–
Nc1ccc(Br)cc1,inactive,inactive,inactive,inactive,inactive,inactive,43.2 µM (active) and inactive,inactive,inactive,inactive,inactive,inactive,inactive,inactive,61 µM (active),inactive,–,–
CC(Br)C(=O)O (stereo unspecified),inactive,inactive,inactive,inactive,inactive,inactive,inactive,inactive,inactive,inactive,inactive,inactive,inactive,–,inactive,inactive,inactive,–
O=C(O)c1ccccn1,inactive,inactive,inactive,inactive,inactive,inactive,inactive,inactive,inactive,inactive,inactive,–,inactive,–,inactive,inactive,inactive,–
CN=C=S,inactive,inactive,inactive,inactive,inactive,inactive,2.19 µM (active),inactive,inactive,inactive,inactive,inactive,inactive,inactive,inactive,–,–,inactive
CC(Oc1ccc(Cl)cc1Cl)C(=O)O (stereo unspecified),inactive,inactive,inactive,inactive,inactive,inactive,inactive,inactive,inactive,inactive,inactive,inactive,inactive,–,inactive,–,–,inactive

# Reference: PubChem BioAssay (Tox21)
